Assay outcomes deposited in PubChem by The Scripps Research Institute Molecular Screening Center.
ABHD5 PLIN5 PPI: ABHD5-PLIN5 interaction inhibitors, primary screen, cell lysate, split luciferase complementation, luminescence | AID 602281, 2012 | actives 0.78% (n = 360,000) | inhibition, % at 4 µM | Split G. princeps luciferase complementation, 4 h | Perilipin-5 (Homo sapiens) + 1-acylglycerol-3-phosphate O-acyltransferase ABHD5 (Homo …;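 active means inhibition above the mean inhibition across every tested compound plus 3 SD, cut at about 22% in these data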;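 further: 0% = DMSO only wells and the 100% control is not disclosed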
TLR4-MyD88 BLA: inhibitors of TLR4-MyD88 association in cells, primary screen, cell-based, HeLa CL3-4, BLA complementation, FRET ratio | Toll-like receptor 4 (Homo sapiens) + Myeloid differentiation primary response protein … | HeLa CL3-4 TLR4/MyD88 BLA complementation | inhibition, % at 8.4 µM | actives 0.18% (n = 200,000) | AID 861, 2007; in the data active means inhibition above about 25%;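 further: 0% = vehicle and 100% = reference inhibitor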
NOD2 RIPK2 PPI: NOD2-RIPK2 binding disruptors in cells, primary screen, fluorescence, CHO cells, BLA complementation; AID 624267, 2012; inhibition, % at 4.98 µM; actives 0.38% (n = 360,000); CCF4 ratio; Receptor-interacting serine/threonine-protein kinase 2 (Homo sapiens), O43353; in the data active means inhibition above about 21%;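 further: 0% = vehicle only and 100% = reference blocker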
TLR9-MyD88 inh: inhibitors of TLR9-MyD88 association in cells, primary screen, cell-based, CHO, BLA complementation, fluorescence | Toll-like receptor 9 (Homo sapiens) + Myeloid differentiation primary response protein … | actives 0.21% (n = 340,000) | inhibition, % at 4.98 µM | CCF4 FRET ratio;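 active means inhibition above the mean over all tested compounds plus 3 SD, cut at about 21% in these data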;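 further: 0% = DMSO only wells and 100% = clavulanate BLA inhibitor control wells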
TLR4-MyD88 conf: TLR4-MyD88 association inhibitors, retest, confirmation, cell-based, HeLa CL3-4, BLA complementation, FRET ratio. shares compounds with TLR4-MyD88 BLA. CCF4 FRET ratio. inhibition, % at 8.4 µM. actives 50% (n = 350). AID 941, 2007;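 active means mean inhibition across three repeat runs above about 25% carried over from the earlier screen, limit read from the data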;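 further: plate controls were DMSO only for no effect and clavulanic acid blocking BLA at full dose for full effect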
BLA inhibitor ct: beta-lactamase inhibition flagged in TLR4-MyD88 counter-screen; AID 1237; inhibition, % at 8.4 µM; shares compounds with TLR4-MyD88 BLA; HeLa BLA reporter, CCF4 FRET ratio; actives 63% (n = 350);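 active means mean inhibition over three repeats above about 26% taken from the earlier screen, limit read from the data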;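 further: HeLa cells stably expressing beta-lactamase reporter as counterscreen for TLR4-MyD88 inhibitors; 0% = DMSO and 100% = clavulanic acid full inhibition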
TLR9-MyD88 conf: TLR9-MyD88 association inhibitors, retest, confirmation, cell-based, CHO, BLA complementation, fluorescence, triplicate; shares compounds with TLR9-MyD88 inh; CCF4 FRET ratio; inhibition, % at 4.98 µM; actives 51% (n = 680); AID 540250, 2011;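 active means mean inhibition across three repeats above about 21% taken from the earlier screen, limit read from the data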;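 further: blue over green emission ratio reports constitutive TLR9 MyD88 association via BLA complementation; 0% = DMSO vehicle wells and 100% = clavulanate BLA inhibitor wells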
BLA counter-1: beta-lactamase reporter inhibitors in CHO cells, artefact control for TLR9-MyD88 binding inhibitor project, cell-based, fluorescence. shares compounds with TLR9-MyD88 inh. CHO-BLA cells, CCF4 FRET ratio, BLA reporter. inhibition, % at 4.98 µM. actives 7% (n = 680). AID 540251, 2011;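 active means mean inhibition above a 50% cutoff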;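 further: counterscreen of TLR9-MyD88 hits on CMV-driven BLA in CHO-K1 cells; 0% = DMSO alone and 100% = clavulanate blocking BLA; higher means less blue over green ratio so more BLA blockade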
TLR9 CHO cytotox: CHO cell viability loss – luminescence, single concentration, cytotoxicity control for TLR9-MyD88 binding inhibitor project; shares compounds with TLR9-MyD88 inh; AID 588336, 2011; inhibition, % at 4.98 µM; TLR9-MyD88 CHO cells cytotoxicity; actives 39% (n = 680); in the data active means inhibition above about 11%
ABHD5-PLIN5 conf: ABHD5-PLIN5 interaction inhibitors, confirmation, biochemical, luminescence | inhibition, % at 4 µM | actives 67% (n = 2,200) | shares compounds with ABHD5 PLIN5 PPI; in the data active means inhibition above about 23%;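 further: 0% = DMSO vehicle wells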
HNF4 counter: HNF4 dimerization inhibitors, counter-screen for ABHD5-PLIN5 interaction inhibitor project, biochemical, split-luciferase complementation, luminescence; shares compounds with ABHD5 PLIN5 PPI; inhibition, % at 4 µM; actives 77% (n = 2,200); AID 651674, 2012;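 active means mean inhibition across replicate wells exceeding the computed hit threshold, cut at about 13% in these data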;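 further: light from luciferase halves that rejoin when HNF4 fusion proteins dimerize; 0% = DMSO only wells and the 100% control is not given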
NOD2-RIPK2 conf: NOD2-RIPK2 binding disruptors, retest, confirmation, fluorescence, CHO cells, BLA complementation, triplicate. shares compounds with NOD2 RIPK2 PPI. CCF4 FRET. inhibition, % at 4.98 µM. actives 70% (n = 1,200). AID 624370, 2012;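 active means mean inhibition across replicates above a set limit taken from the earlier primary screen, cut at about 21% in these data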;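 further: 0% = DMSO-only wells and the high end = clavulanate BLA-blocked wells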
BLA counter-2: NOD2-RIPK2 counterscreen BLA reporter activity. shares compounds with NOD2 RIPK2 PPI. CHO BLA reporter, CCF4 FRET ratio. actives 57% (n = 1,200). AID 624371. inhibition, % at 4.98 µM;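 active means mean inhibition above the low-control mean inhibition plus three low-control SD, cut at about 11% in these data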;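 further: 0% = DMSO only wells and 100% = clavulanate high control wells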
The depositor's hits bear a star; / = not tested or not shown. Shown are actives, neighbours in structure and some others; about 1.2% of the full set was active somewhere.

SMILES | ABHD5 PLIN5 PPI | TLR4-MyD88 BLA | NOD2 RIPK2 PPI | TLR9-MyD88 inh | TLR4-MyD88 conf | BLA inhibitor ct | TLR9-MyD88 conf | BLA counter-1 | TLR9 CHO cytotox | NOD2-RIPK2 conf | BLA counter-2 | others
O=C(CCC(=O)c1ccc(Cl)cc1)OCn1nnc2ccccc2c1=O | 7.9 | / | -8.3 | -13.5 | / | / | / | / | / | / | /
CN1CCN(Cn2cc(/C=C/C(=O)c3ccccc3)c3ccccc32)CC1 | -3.6 | 27.8* | 32.8* | 22.9* | 15.6 | 34.0* | / | / | / | / | /
COc1ccccc1OS(=O)(=O)c1ccc(NC(C)=O)cc1 | 3.1 | 8.1 | 2.2 | 3.9 | / | / | / | / | / | / | /
CCN1/C(=C/C=C/c2oc3ccc(-c4ccccc4)cc3[n+]2CC)Oc2ccc(-c3ccccc3)cc21 | 37.1* | 39.7* | 47.1* | 25.3* | 35.1* | 57.5* | 25.2* | 27.0 | 69.0* | 66.5* | 56.6* | ABHD5-PLIN5 conf=92.1*;HNF4 counter=59.9*
O=C(NC(NC(=O)c1ccccc1)c1cccc([N+](=O)[O-])c1)c1ccccc1 | 3.6 | -4.5 | -4.1 | -2.8 | / | / | / | / | / | / | /
CC(C)CNC(=O)COC(=O)c1c2c(nc3ccccc13)/C(=C/c1cccs1)CC2 | -3.4 | 45.1* | 37.7* | 32.4* | 43.0* | 70.8* | 40.9* | 48.5 | 9.2 | 64.8* | 73.3*
CN1CCN(C(CNC(=O)C(=O)Nc2ccc3c(c2)OCCO3)c2ccc(F)cc2)CC1 (stereo not drawn) | 4.0 | / | 6.5 | -7.7 | / | / | / | / | / | / | /
Cn1c(-c2c(N)n(CCc3ccccc3)c3nc4ccccc4nc23)nc2ccccc21 | 6.1 | 69.3* | 69.5* | 61.5* | 50.9* | 84.4* | 55.0* | 56.0* | 0.7 | 72.8* | 75.4*
Nc1cccc2c1C(=O)N(C(=O)c1cccc(S(=O)(=O)N3CCCCCC3)c1)C2=O | -3.5 | 16.5 | 28.2* | 25.3* | / | / | 15.9 | 14.2 | 3.8 | 33.3* | 38.2*
CN(C)CCNC(=O)c1cccc(-c2cnc3c(NC=O)cc(-c4ccc(F)cc4)cn23)c1 | 5.7 | / | 5.8 | / | / | / | / | / | / | / | /
Cn1c(-c2c(N)n(C3CCCC3)c3nc4ccccc4nc23)nc2ccccc21 | -5.3 | 68.1* | 28.7* | 39.6* | 68.6* | 95.8* | / | / | / | 78.4* | 83.1*
Cc1ccc(C(=O)COC(=O)CN2C(=O)C3CC=CCC3C2=O)cc1C (stereo not drawn) | -6.1 | / | -5.6 | 0.1 | / | / | / | / | / | / | /
